The values below come from PubChem BioAssay (NCI).

Test systems include NCI-H23 lung; NCI-H226 lung; NCI-H322M lung; HOP-62 NSCLC; NCI-H460 lung; HOP-92 NSCLC; NCI-H522 lung; A549/ATCC NSCLC; 786-0 renal; COLO 205 colon.
Common to all, as to assay: NCI-60 one-dose screen, 48 h (100 = growth as untreated, 0 = no growth, -100 = all killed)
Holding throughout (conditions): 10 µM unless noted

Each structure is given as a SMILES string. Compounds without any hit were thinned out: in the full panel of roughly 83,000, 20% have a hit.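 Activity criterion: percent growth below 10, measured after cells in 96-well plates were exposed to a single compound concentration for 48 hours.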 Unmarked numbers belong to inactive results. Activity calls are given as the source filed them.

Turning to `CCSc1nc(NC)c2cc(-c3ccc(C(F)(F)F)cc3)ccc2n1`, the growth in the experiment on NCI-H23 lung is 94.3%; in the experiment with NCI-H226 lung, 93.3%; with NCI-H322M lung, 97.8%; in the experiment on HOP-62 NSCLC, 101%; with NCI-H460 lung, 103%; in the experiment on HOP-92 NSCLC it was 97.6%. Besides, the growth is 93.7% in the experiment on NCI-H522 lung, 100% with A549/ATCC NSCLC, 102% with 786-0 renal and 107% in the experiment with COLO 205 colon.

For `Cc1oc(-c2ccc(Cl)cc2)nc1/C=C/C(=O)c1ccccc1`, the growth was 98.8% in the experiment on NCI-H23 lung; 88.4% in the experiment with NCI-H226 lung; 101% in the experiment with NCI-H322M lung; 110% in the experiment with HOP-62 NSCLC; 103% in the experiment on NCI-H460 lung; 88.4% in the experiment on HOP-92 NSCLC. For the same compound, the growth was 93.1% in the experiment on NCI-H522 lung, 99.1% in the experiment with A549/ATCC NSCLC, 96.4% in the experiment with 786-0 renal and 114% in the experiment with COLO 205 colon.

Regarding `COc1ccc2c(O)c(/C=C3\N=Nc4ccccc43)oc2c1C[C@@H]1CCNC[C@H]1F`, the growth in the experiment on NCI-H23 lung was 70.2%; in the experiment with NCI-H226 lung, 58.3%; with NCI-H322M lung, 87.6%; with HOP-62 NSCLC, 71.4%; in the experiment on NCI-H460 lung, 11.2%; in the experiment on HOP-92 NSCLC it was 65.1%. Moreover, the growth was 58.1% in the experiment on NCI-H522 lung, 35.8% in the experiment on A549/ATCC NSCLC, -62.9% (active) in the experiment with 786-0 renal and 58.2% with COLO 205 colon.

Consider `O=c1oc2ccccc2cc1C1=NN=C(SCc2ccccc2)SC1`, for which the growth in the experiment with NCI-H23 lung is 94.9%; with NCI-H226 lung, 96.6%; in the experiment on NCI-H322M lung, 102%; with HOP-62 NSCLC, 82.9%; with NCI-H460 lung, 112%; in the experiment with HOP-92 NSCLC it was 87.2%. For the same compound, the growth in the experiment with NCI-H522 lung was 89.2%; in the experiment with A549/ATCC NSCLC it was 96.6%; with 786-0 renal, 94.8%; with COLO 205 colon, 113%.

Regarding `CS(=O)(=O)Nc1cc(-c2ccc3ncnc(Nc4ccc5c(cnn5Cc5ccccn5)c4)c3c2)cnc1Cl`, the growth was 76.7% in the experiment on NCI-H23 lung; 81.3% in the experiment with NCI-H226 lung; 86.2% with NCI-H322M lung; 68.8% in the experiment on HOP-62 NSCLC; 85.8% in the experiment on NCI-H460 lung; 2.29% (active) in the experiment with HOP-92 NSCLC. Also, the growth in the experiment with NCI-H522 lung was 67.9%; with A549/ATCC NSCLC it was 89.2%; in the experiment with 786-0 renal it was 84.3%; in the experiment with COLO 205 colon, 93.1%.

As for `CC/C(=C(/c1ccc(Cl)cc1)c1ccc(OCCN2CCCC2)cc1)c1ccc(OC)cc1`, the growth was 52.9% in the experiment with NCI-H23 lung; 89% in the experiment with NCI-H226 lung; 79.7% in the experiment with NCI-H322M lung; 92.6% in the experiment on HOP-62 NSCLC; 37.6% in the experiment with NCI-H460 lung; 67% in the experiment on HOP-92 NSCLC. Also, the growth is 82.7% in the experiment on NCI-H522 lung, 61.9% in the experiment on A549/ATCC NSCLC, 71.9% in the experiment with 786-0 renal and 64.7% in the experiment on COLO 205 colon.

`COc1ccc(C(=O)Nc2ncc(Cc3ccc(F)cc3)s2)cc1`: the growth is 30.7% in the experiment on NCI-H23 lung; 40.9% in the experiment on NCI-H226 lung; 34.6% in the experiment with NCI-H322M lung; 28.7% in the experiment with HOP-62 NSCLC; 6.59% (active) in the experiment on NCI-H460 lung; 51.5% in the experiment on HOP-92 NSCLC. For the same compound, the growth in the experiment on NCI-H522 lung was -5.3% (active); in the experiment with A549/ATCC NSCLC, 23.3%; in the experiment with 786-0 renal, 27.8%; in the experiment on COLO 205 colon it was -16.2% (active).

In the case of `CCCNC(=O)Oc1ccc(/C(=C(/C)Cc2ccc(OC)cc2)c2ccc(OCCCN(C)C)cc2)cc1`, the growth was 82.4% with NCI-H23 lung; 94.7% with NCI-H226 lung; 88.3% with NCI-H322M lung; 101% in the experiment with HOP-62 NSCLC; 73.3% in the experiment on NCI-H460 lung; 51.7% in the experiment with HOP-92 NSCLC. Besides, the growth with NCI-H522 lung is 78.5%; in the experiment with A549/ATCC NSCLC, 77.6%; with 786-0 renal it was 92%; in the experiment on COLO 205 colon, 71.6%.

On to `COc1ccc(-c2nc3c(c(-c4ccccc4)nn3-c3ccccc3)c(-c3ccc(N4CCOCC4)cc3)c2C#N)cc1`, for which the growth in the experiment with NCI-H23 lung is 94%; in the experiment with NCI-H226 lung, 102%; with NCI-H322M lung, 102%; in the experiment with HOP-62 NSCLC it was 104%; in the experiment on NCI-H460 lung, 97.4%; with HOP-92 NSCLC, 99.4%. Besides, the growth is 103% with NCI-H522 lung, 103% with A549/ATCC NSCLC, 82.4% in the experiment with 786-0 renal and 124% with COLO 205 colon.

As to `N=C(N)c1ccc(-c2ccc(-c3ccc(F)cc3)o2)o1`, the growth is 44.8% with NCI-H23 lung; 69.7% in the experiment with NCI-H226 lung; 42.4% in the experiment on NCI-H322M lung; 38.1% in the experiment with HOP-62 NSCLC; -13.7% (active) in the experiment on NCI-H460 lung; 16.2% in the experiment with HOP-92 NSCLC. Moreover, the growth in the experiment on NCI-H522 lung is 37.4%; with A549/ATCC NSCLC, 1.43% (active); in the experiment on 786-0 renal, 15.4%; in the experiment with COLO 205 colon it was -76.5% (active).

As for `O=c1c2cc(-c3ccccc3)sc2nc2sc(-c3ccccc3)nn12`, the growth in the experiment with NCI-H23 lung is 98.9%; in the experiment with NCI-H226 lung, 104%; in the experiment with NCI-H322M lung it was 104%; with HOP-62 NSCLC, 102%; in the experiment on NCI-H460 lung, 100%; in the experiment with HOP-92 NSCLC, 84.3%. Also, the growth in the experiment with NCI-H522 lung was 95.7%; with A549/ATCC NSCLC it was 91.6%; with 786-0 renal, 93%; in the experiment on COLO 205 colon, 109%.

As to `CC1=Nc2cnc(Nc3ccc(OCCN4CCCC4)cc3)nc2Nc2ccccc21`, the growth in the experiment with NCI-H23 lung was 80.4%; in the experiment on NCI-H226 lung it was 77.8%; in the experiment with NCI-H322M lung it was 44.6%; with HOP-62 NSCLC, 86.4%; in the experiment on NCI-H460 lung it was 64.2%; in the experiment on HOP-92 NSCLC it was 43.2%. The growth is 73.9% in the experiment on NCI-H522 lung, 86.5% in the experiment with A549/ATCC NSCLC, 54% in the experiment on 786-0 renal and 72.2% in the experiment with COLO 205 colon.

In the case of `O=[N+]([O-])/C(=C/C=C/c1ccccc1)c1ccccc1`, the growth in the experiment with NCI-H23 lung was 75.5%; with NCI-H226 lung it was 87.8%; with NCI-H322M lung, 100%; in the experiment with HOP-62 NSCLC, 35.9%; in the experiment with NCI-H460 lung it was 70.7%; with HOP-92 NSCLC it was -8.76% (active). Moreover, the growth was 19.8% in the experiment with NCI-H522 lung, 72.6% with A549/ATCC NSCLC, -7.75% (active) in the experiment on 786-0 renal and 23.2% in the experiment with COLO 205 colon.
